Screens from PubChem.
PLC-beta3 inh: PLC-beta3 (human) inhibition, primary screen. Q01970. inhibition, % at 12.2 µM. Purified PLC-beta3, fluorogenic substrate, fluorescence. hit rate 0.18% among 370,000; in the data active means inhibition above about 11%
proKLK7 act: activates the human kallikrein-7 zymogen | P49862 | purified proKLK7, EDANS-DABCYL substrate fluorescence; 100% is mature enzyme control, 0% vehicle | activation, % at 7 µM | hit rate 0.9% among 370,000;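 active means activation above the mean of all tested compounds plus 3 SD, computed per campaign excluding outliers beyond control limits, cut at about 13% in these data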
ADAM10 inh: inhibits human ADAM10; recombinant ADAM10, EDANS/DABCYL FRET peptide cleavage, 3 h; inhibition, % at 7 µM; hit rate 0.62% among 370,000; AID 720582;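 active means inhibition above a per-campaign cutoff equal to the mean of compounds falling between control-based bounds plus 3 SD, cut at about 20% in these data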
ADAM17 inh: ADAM17 inhibition, QFRET primary screen; P78536; recombinant ADAM17, EDANS/DABCYL FRET peptide cleavage; inhibition, % at 6.95 µM; hit rate 0.83% among 370,000; AID 720648;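 active means inhibition above the mean of compounds lying between control limits plus 3 SD, set per campaign, cut at about 8.5% in these data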
PLC-gamma1 inh: PLC-gamma1 (human) inhibition, primary screen; hit rate 0.84% among 370,000; purified PLC-gamma1, fluorogenic substrate, fluorescence; P19174; inhibition, % at 12.2 µM; in the data active means inhibition above about 9.5%
ADAM10 confirm: human ADAM10 inhibition, confirmation; shares compounds with ADAM10 inh; ADAM10 QFRET peptide cleavage, EDANS fluorescence; inhibition, % at 6.95 µM; hit rate 1% among 2,100; AID 743208;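 active means inhibition above about 20% chosen separately for each screening run, limit read from the data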
ADAM17 ctr: inhibits human ADAM17 in ADAM10 exosite counter-screen; shares compounds with ADAM10 inh; hit rate 0.5% among 2,100; inhibition, % at 6.95 µM; ADAM17 QFRET peptide cleavage, EDANS fluorescence;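 active means mean triplicate inhibition above the solvent-only control wells' mean plus 3 SD, cut at about 12% in these data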
ADAM10 counter: counter-screen for ADAM17 exosite inhibitors: inhibitors of human ADAM10 | shares compounds with ADAM17 inh | recombinant ADAM10, EDANS/DABCYL FRET peptide cleavage, 3 h | inhibition, % at 6.95 µM | hit rate 47% among 2,900;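 active means mean inhibition over the triplicate runs exceeds the activity threshold set in the earlier primary screen, cut at about 20% in these data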
ADAM17 confirm: human ADAM17 inhibition, confirmation. shares compounds with ADAM17 inh. recombinant ADAM17, EDANS/DABCYL QFRET peptide cleavage. inhibition, % at 6.95 µM. hit rate 65% among 2,900. AID 743257;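 active means mean inhibition across replicates above the hit cutoff set in the primary screen, cut at about 8.5% in these data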
Of the large screens only hits and unclear results are named; the others gave an inactive call (follow-up assays come after a bar, where shown). Rows were chosen to be rich in hits. Some 2.9% of all compounds tested hit in one or more screens of this group.

C[C@@]12CCC3[C@@](CCC4[C@@]3(C)CCC[C@@]4(C)C(=O)NCc3ccccc3)(CC1=O)C2 (stereo partly specified)	none
COc1cc(/C=C2/SC(=S)N(Cc3ccccc3)C2=O)ccc1O	ADAM10 inh 23, ADAM17 inh 12 | ADAM10 confirm inactive | ADAM17 ctr inactive | ADAM10 counter 38 | ADAM17 confirm 22
COc1c(C)cccc1C(=O)Nc1cc(-c2nn3c(C)nnc3s2)ccc1C	none
Cc1ccc2nc(-c3ccncc3)cc(C(=O)Nc3ccc(F)cc3C)c2c1	none
CCn1c2ccccc2c2cc(NS(=O)(=O)c3ccccc3C)ccc21	ADAM10 inh 25, ADAM17 inh 9.4 | ADAM10 confirm inactive | ADAM17 ctr inactive | ADAM10 counter 21 | ADAM17 confirm 12
C=C(C)COc1ccc(-c2[nH]ncc2-c2ccccc2)c(O)c1	ADAM10 inh 24, ADAM17 inh 11 | ADAM10 confirm inactive | ADAM17 ctr inactive | ADAM10 counter 34 | ADAM17 confirm 17
Cc1c(C)c2ccc(OCC(=O)N[C@@H](Cc3ccccc3)C(=O)O)cc2oc1=O	none
CC(C)(C)NC(=O)C(c1c[nH]c2ccccc12)N(C(=O)Cn1nnc(-c2ccc(Cl)cc2)n1)c1ccccc1F (stereo unspecified)	none
CCCCCCn1c(=O)n2n(c1=O)C[C@]1(OC(=O)NCc3ccccc3F)CN(S(=O)(=O)c3ccc(C)cc3)C[C@]1(O)C2	ADAM10 inh 37, ADAM17 inh 14 | ADAM10 confirm inactive | ADAM17 ctr inactive | ADAM10 counter 33 | ADAM17 confirm 16
COC(=O)CSc1nc2ccc(N)cc2s1	none
COc1ccc(Cl)cc1Cn1c(C)c(C(=O)NCc2ccc(F)cc2)sc1=O	ADAM10 inh 27, ADAM17 inh 11 | ADAM10 confirm inactive | ADAM17 ctr inactive | ADAM10 counter inactive | ADAM17 confirm inactive
O=C(O)/C=C\c1cccc(-n2cnnn2)c1	none
C=C(C)COc1ccc(-c2nc(N)ncc2-c2ccc(OC)cc2)c(O)c1	ADAM10 inh 27, ADAM17 inh 16 | ADAM10 confirm inactive | ADAM17 ctr inactive | ADAM10 counter inactive | ADAM17 confirm 17
O=C(Nc1cccc(F)c1)c1cc(S(=O)(=O)NCCC2=CCCCC2)ccc1F	ADAM10 inh 24, ADAM17 inh 9.1 | ADAM10 confirm inactive | ADAM17 ctr inactive | ADAM10 counter 22 | ADAM17 confirm 14
Cc1c(C#N)c(N)nc2c3c(sc12)NC(=O)CC3c1ccccc1 (stereo unspecified)	none
Cc1ccc(NC(=O)C2CCCC2)cc1Cl	none
CC(=O)Oc1cccc(NC(=O)c2cccc(C(=O)Nc3cccc(OC(C)=O)c3)c2)c1	none
O=C(N/N=C/c1ccc(Br)o1)/C(=C/c1ccc([N+](=O)[O-])cc1)NC(=O)c1ccccc1	ADAM10 inh 31, ADAM17 inh 13 | ADAM10 confirm inactive | ADAM17 ctr inactive | ADAM10 counter 32 | ADAM17 confirm 17
Cc1cc(C(=O)N/N=C/c2ccncc2)c(C)o1	none
Cc1nc2ccc(Cl)cn2c1C(=O)NN	none
C=C(C)COc1ccc(-c2n[nH]c(C)c2Oc2ccccc2OC)c(O)c1	ADAM10 inh 26, ADAM17 inh 12 | ADAM10 confirm inactive | ADAM17 ctr inactive | ADAM10 counter 41 | ADAM17 confirm 20
CN(C)c1ccc2nc3ccc(=[N+](C)C)cc-3sc2c1	none
COc1cc(/C=N\NC(=O)c2ccc(Cl)cc2)ccc1Oc1ccc([N+](=O)[O-])cn1	ADAM10 inh 24, ADAM17 inh 11 | ADAM10 confirm inactive | ADAM17 ctr inactive | ADAM10 counter inactive | ADAM17 confirm inactive
Cc1ccc(N2CC(C(=O)NCc3nnnn3-c3ccc(C)c(C)c3)CC2=O)cc1 (stereo unspecified)	none
O=C(CSc1nc2ccccc2s1)NNC(=S)Nc1ccc(Br)cc1	ADAM10 inh 21, ADAM17 inh 13 | ADAM10 confirm inactive | ADAM17 ctr inactive | ADAM10 counter inactive | ADAM17 confirm inactive
Cc1cc(S(=O)(=O)N2CCCC(N(C)CCc3ccccn3)C2)c(C)s1 (stereo unspecified)	none
Cc1nn(Cc2ccccc2Cl)c2sc(C(=O)NCc3ccc4c(c3)OCO4)cc12	ADAM10 inh 23, ADAM17 inh 12 | ADAM10 confirm inactive | ADAM17 ctr inactive | ADAM10 counter inactive | ADAM17 confirm 12
O=C1CCCN2N=C(SCC(=O)Nc3nccs3)SC2=N1	none
CC(C)Oc1ccccc1/C=N/Nc1ccccc1[N+](=O)[O-]	none
O=C(CNc1cc(S(=O)(=O)N2CCCC2)ccc1OCC(F)(F)F)Nc1ccc(SC(F)F)cc1	ADAM10 inh 20, ADAM17 inh 16 | ADAM10 confirm inactive | ADAM17 ctr inactive | ADAM10 counter 35 | ADAM17 confirm 20
CN(CC(=O)Nc1cccc(F)c1)CC(=O)Nc1cccc(S(=O)(=O)N2CCCCCC2)c1	ADAM10 inh 36, ADAM17 inh 16 | ADAM10 confirm inactive | ADAM17 ctr inactive | ADAM10 counter 23 | ADAM17 confirm 14
Cc1cc(C)c(NC(=O)CSc2nncn2-c2cccnc2)c(C)c1	none
CCCCCc1c(C)nc(N2CCc3ccccc32)[nH]c1=O	none
Cc1ccc(NS(=O)(=O)c2ccc(Cl)c(NC(=S)NC(=O)C3CCCCC3)c2)cc1Cl	ADAM10 inh 27, ADAM17 inh 13 | ADAM10 confirm inactive | ADAM17 ctr inactive | ADAM10 counter 46 | ADAM17 confirm 27
CCCCn1c(N)c(N(CCOC)C(=O)c2ccc(N3C(=O)CCC3=O)cc2)c(=O)[nH]c1=O	none
